This is part of a sample that, as a whole, favours compounds with a hit. Of some 83,000 tested, about 20% had one in any assay.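 Negative percent growth values reflect cell death: -40 means 40% of the cells present at the start died, and -100 means all died.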 Unmarked numbers belong to inactive results. Activity calls are given as the source filed them. How the source made its calls: active means growth percent below 10; inactive means the rest.
Assays:
Test in all cases: NCI-60 one-dose screen, 48 h (100 = growth as untreated, 0 = no growth, -100 = all killed)
Conditions in all cases: 10 µM unless noted
[1] = system: SR leukemia
[2] = system: RPMI-8226 leukemia
[3] = system: OVCAR-8 ovarian
[4] = system: OVCAR-5 ovarian
[5] = system: OVCAR-4 ovarian
[6] = system: SK-OV-3 ovarian
[7] = system: IGROV1 ovarian
[8] = system: HS 578T breast
[9] = system: NCI/ADR-RES ovarian
[10] = system: T-47D breast
[11] = system: BT-549 breast
[12] = system: MDA-MB-435 melanoma
[13] = system: SW-620 colon
[14] = system: HCT-116 colon
[15] = system: HCC-2998 colon
[16] = system: KM12 colon
[17] = system: MCF7 breast

SMILES | growth [1] | growth [2] | growth [3] | growth [4] | growth [5] | growth [6] | growth [7] | growth [8] | growth [9] | growth [10] | growth [11] | growth [12] | growth [13] | growth [14] | growth [15] | growth [16] | growth [17]
CCCCc1nc2c(N)nc3ccccc3c2n1Cc1ccc(OC)cc1 | 46.2% | 34.1% | 67.4% | 82.4% | 58.1% | 74.8% | 56.8% | 79.8% | 59.2% | 65.3% | 72% | 84% | 68.6% | 32.5% | 85.5% | 83.1% | –
N#C/C(=C\c1ccc(-c2ccc(Cl)cc2)o1)C(=O)Nc1ncc(Cc2ccc(Br)cc2)s1 | 16.8% | 64.1% | 6.49% (active) | 42.4% | -26.7% (active) | 70.3% | 7.06% (active) | -2.91% (active) | 8.56% (active) | 18.7% | 24.7% | 11.3% | -40% (active) | -33% (active) | 62.4% | 9.51% (active) | 30.5%
COc1ccc([C@@H]2C(=O)N(c3cc(OC)c(OC)c(OC)c3)[C@H]2c2ccc(OC)c(O)c2)cc1 | 20% | 13.1% | 10.6% | 32.4% | 58.9% | 30.3% | 22.5% | 14.9% | 13.6% | 94.9% | -30.1% (active) | -15.4% (active) | 24.2% | 6.47% (active) | 17% | 10.7% | 10.6%
O=C(CCCCCCN1CC(=O)N2[C@@H](c3cccs3)c3[nH]c4ccccc4c3C[C@H]2C1=O)NO | 35.6% | 55% | 61.7% | 70.4% | 95.6% | 101% | 94.3% | 81.1% | 90.4% | 42.7% | 104% | 80.8% | 82.7% | 60.5% | 101% | 81.8% | 52.1%
C#Cc1nc(C(=O)NCCCCCCC(=O)NO)cs1 | 0.171% (active) | -10.1% (active) | 15.8% | 10.2% | 25.8% | 29.2% | -72.6% (active) | -3.14% (active) | 2.01% (active) | -38.5% (active) | 50.3% | -34.9% (active) | 0.565% (active) | -18.2% (active) | 25.9% | -7.86% (active) | 6.97% (active)
CS(=O)(=O)c1ccc(/C(=N/N=C(N)N)c2ccc(Cl)cc2)cc1 | 35.1% | 101% | 103% | 99.7% | 98.4% | 87.2% | 85.6% | 91.8% | 102% | 89% | 85% | 8.68% (active) | 74.6% | 73.8% | 91.2% | 72% | –
CN1CCN(c2ccc(Nc3nc(NCCNS(=O)(=O)c4ccc(Cl)cc4)c4sccc4n3)cc2)CC1 | 22.7% | 80.8% | 101% | 98.7% | 84% | 121% | 92.9% | 81.2% | 100% | 84.3% | 111% | 95.4% | 94.7% | 58.5% | 108% | 93.7% | 83.2%
COc1ccc(/C=N/NC(=O)c2c(N)nn(C)c2Nc2ccccc2)cc1Oc1ccccc1 | 87.8% | 82.1% | 87.7% | 92.4% | 92.2% | 112% | 93.5% | 93.6% | 92.6% | 78.1% | 94.1% | 101% | 100% | 79.8% | 101% | 92.7% | 75.3%
Cc1ccc(N2CCN(C3=C(Cl)C(=O)c4ncccc4C3=O)CC2)cc1 | 4.58% (active) | 11.8% | 67.9% | 110% | 48.3% | 112% | 58.6% | 79.7% | 55.8% | -56.1% (active) | 103% | -81.2% (active) | -79.7% (active) | -78.1% (active) | 104% | 80% | -62% (active)
CC(=O)N1N=C(c2cc3ccccc3oc2=O)CC1c1cn(-c2ccccc2)nc1-c1ccc(C)cc1 (centres undefined) | 101% | 102% | 97.3% | 94.1% | 94.4% | 95.2% | 108% | 93.7% | 96.1% | 96.4% | 117% | 102% | 98.8% | 92.1% | 106% | 98.6% | 90.8%
CC(=O)/C(N=Nc1ccc2oc(=O)ccc2c1)=C(\C)O | 9.76% (active) | 12.3% | 25.1% | 50.8% | 50% | 37.1% | 32.4% | 63.1% | 13.3% | 8.7% (active) | 33.2% | 33.2% | 17.6% | 12.1% | 35.7% | 19% | 25.8%
O=C1[C@H]2Cc3c([nH]c4ccccc34)[C@H](c3ccc(Br)cc3)N2C(=O)CN1C1CCN(CC2CCCCC2)CC1 | -12.7% (active) | 43.2% | 85.4% | 106% | 82.7% | 87.9% | 82.2% | 78% | 75.2% | 97.9% | 96.5% | 85.1% | 79.7% | 18% | 67.8% | 77% | 25.8%
Cc1cc(=O)oc2cc(OCCCOc3ccc(/C=C/C(=O)Nc4ccc(Br)cc4)cc3)ccc12 | 51.8% | 75.6% | 83.9% | 95.4% | 105% | 98.2% | 72.7% | 76.3% | 64.6% | 57.7% | 78.8% | 97.3% | 57.2% | 85.4% | 96.6% | 88.6% | 58.9%
CNC(=O)c1cc(N2CCc3cc(NC(=O)Nc4ccc(N5CCOCC5)c(C(F)(F)F)c4)ccc32)ccn1 | 14.4% | 16% | 23.5% | 57.4% | 41.4% | 80% | 37.3% | -0.517% (active) | 16.8% | 28.1% | -12.6% (active) | 41.5% | 34.6% | 2.52% (active) | 22% | 11.1% | 12.4%
Nc1cc(C(=O)N/N=C\c2ccc(OC(F)F)c(OC3CCCC3)c2)nn1CC(O)c1ccccc1 (centres undefined) | 88.1% | 87.5% | 96.9% | 108% | 91.4% | 105% | 108% | 109% | 109% | 83.6% | 118% | 103% | 103% | 103% | 114% | 95.6% | –
O=C(/C=C/c1ccc(F)cc1)Nc1cccc2cccnc12 | 103% | 94.2% | 106% | 104% | 93.3% | 90.2% | 71.8% | 112% | 102% | 32.8% | 115% | 107% | 101% | 95.9% | 88% | 95% | 6.92% (active)
